Assay outcomes: PubChem, Broad Institute
Only a sample is shown.
aSyn 5UTR act – Activators via SNCA 5'UTR binding, MLPCN | alpha-synuclein 5'UTR reporter, activators screen | 7.1% of 300,000 active | activity score, % (tested at 7.5 µM), hits read low | AID 1814; in the data active = activity score below about -60%
Active calls of the source: *.

Screening CSc1cccc(NC(=O)/C=C/c2ccc(Cl)cc2)c1 returned aSyn 5UTR act -160*.
O=[N+]([O-])c1cccc(N2Cc3ccccc3C2)c1 was read as aSyn 5UTR act -113*.
Screening COc1ccccc1N1CCN(C(=O)c2c(-c3ccccc3)noc2C)CC1 returned aSyn 5UTR act -78*.
`CSc1nc(-c2ccc(Cl)cc2)nn1C(=O)c1ccccc1` gave aSyn 5UTR act -134*.
`Cc1ccc(N=C2NC(=O)S/C2=C\c2ccco2)cc1` gave aSyn 5UTR act -63*.
`O=C(c1cc(-c2ccc(F)cc2)on1)N1CCCc2ccccc21` gave aSyn 5UTR act -62*.
Cc1ccc(N2C(=O)c3cccc4c([N+](=O)[O-])ccc(c34)C2=O)c2cccnc12 was read as aSyn 5UTR act 56.
`COc1ccc(-c2nnc(NC(=O)c3ccco3)s2)cc1` gave aSyn 5UTR act -122*.
For CCN(CC)S(=O)(=O)c1ccc(N2CCOCC2)c(NC(=O)c2cc([N+](=O)[O-])ccc2Cl)c1 the results were aSyn 5UTR act -164*.
CCC(=O)N1CCN(c2nc3ccccc3s2)CC1 was read as aSyn 5UTR act -105*.
Screening COc1ccc2c(c1)O/C(=C\c1ccccc1C)C2=O returned aSyn 5UTR act -131*.
`CCOC(=O)c1sc2nc(NC(=O)C(C)(C)C)sc2c1C` gave aSyn 5UTR act -135*.
